In the supplement of paper PMC3334620:
Over roughly 33,000 sequences, “E-score (-0.5 to 0.5)” has its median near -0.04; the highest 2% begin near 0.36. Many of the other results were omitted from the sample, so the highest values are more common in it than they were.

What follows are sequences tested against T1, Hmlalpha2 (UniProt P0CY09) (assay: PBM E-score (8-mer binding enrichment) (E-score (-0.5 to 0.5)); higher = stronger / more preferred TF binding). Conditions: protein concentration: 200 nM; construct: GST-full length.
T1 sequence: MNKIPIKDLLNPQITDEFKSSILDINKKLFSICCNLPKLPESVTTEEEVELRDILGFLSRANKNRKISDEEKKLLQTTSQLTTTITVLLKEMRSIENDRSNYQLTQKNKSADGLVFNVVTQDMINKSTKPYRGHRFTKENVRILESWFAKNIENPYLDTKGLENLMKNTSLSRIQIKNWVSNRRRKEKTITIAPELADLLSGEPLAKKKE
Procedure, shortened: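 Detection of bound protein used fluorescent anti-GST, with scans normalised by masliner. The proteins were GST-tagged yeast transcription factors applied at about 100-200 nM to universal all-10-mer Agilent arrays made double-stranded by primer extension. Each ungapped eight-base word, pooled with its reverse complement, was scored with an E-score from the Universal PBM Analysis Suite.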

Row | Sequence | PBM E-score
1 | AATCTGAA | 0.102
2 | GGGGTGTA | 0.0612
3 | AACTCTAA | 0.0318
4 | AGCGCGTA | 0.388
5 | GCTGTGTA | 0.437
6 | CGATCCGA | -0.256
7 | ATACACAC | 0.429
8 | ACTACAGG | 0.133
9 | ATGTCGGA | 0.0661
10 | AAGATCAC | -5e-05
11 | ATGTTACG | 0.351
12 | AGGAAGAT | -0.192
13 | GCACGCTA | -0.192
14 | ATGTAAGG | 0.313
15 | GTGTTGCA | 0.187
16 | ACAAAGGG | -0.0246
17 | ACCACCAG | -0.148
18 | ATCGCGTA | 0.368
19 | AAAATACA | 0.334
20 | AACATGCG | 0.399
21 | AGTGCATA | 0.1
22 | ATCTACAG | 0.151
23 | CGTTTAAG | -0.102
24 | AGTACACA | 0.387

Row | Sequence | PBM E-score
25 | CAGGAGCA | -0.173
26 | GTACTACA | 0.369
27 | TATCGTCA | -0.00037
28 | GTGGCCCA | -0.191
29 | ATTAGTAA | 0.206
30 | CCCACCAC | -0.191
31 | ACTTAGAT | 0.132
32 | CAGCACCG | -0.189
33 | CCCCTTCA | -0.233
34 | ACGCGTAA | 0.394
35 | AGCTCTTC | -0.21
36 | ATTTAACG | 0.355
37 | GCATACAC | 0.256
38 | CGTAATAG | 0.246
39 | GCCTGCCA | -0.0217
40 | CCGCAGTA | -0.0882
41 | AGAGATAG | -0.0703
42 | CGTCGAAC | 0.0323
43 | ACTGCCCA | -0.0607
44 | AAGGTAAC | 0.0918
45 | GATGTACA | 0.379
46 | CTCGAACA | 0.112
47 | AACATAGA | 0.284
48 | AGGTATTC | 0.139

Row | Sequence | PBM E-score
49 | TGTTACAA | 0.31
50 | CTATGTAC | 0.401
51 | CAGCCACA | -0.111
52 | GCATGACC | -0.191
53 | TTCATGAA | -0.00198
54 | CACATACA | 0.33
55 | ACATGTGG | 0.312
56 | CGGAGCTA | -0.0643
57 | ACTACACT | 0.253
58 | GATTTACA | 0.429
59 | ATAATAAC | 0.187
60 | AAGTTCCC | -0.296
61 | ACGTAACA | 0.385
62 | ACAATTAC | 0.376
63 | AGCCATCG | -0.171
64 | GGGCAGAA | 0.0375
65 | CTTATACA | 0.252
66 | ATAATTAC | 0.357
67 | AATACAAC | 0.315
68 | CAGATTTC | -0.132
69 | GTTTGGCA | -0.0431
70 | TCGTTGCA | 0.0513
71 | ACTACACC | 0.166
72 | CAATTACA | 0.445

Row | Sequence | PBM E-score
73 | ACACGTGG | 0.293
74 | CCATCTAC | 0.0186
75 | CAGTTCTC | -0.179
76 | AGCGTAAG | -0.106
77 | GCGTAAGA | 0.249
78 | AGTACACC | 0.115
79 | ATCAACAC | 0.399
80 | AATTAGGC | -0.0388
81 | CTGTAAGC | -0.0257
82 | GAGGAGAA | -0.191
83 | GTTACACA | 0.435
84 | GCGTTATA | 0.218
85 | TCGACAGA | -0.0778
86 | GAGGAAGC | -0.231
87 | CGTAAACA | 0.394
88 | ATCGCGTG | 0.192
89 | TACACATA | 0.408
90 | GACATACA | 0.315
91 | CTGTTTTC | 0.036
92 | AAACCACC | -0.166
93 | ATCATGCA | -0.0495
94 | CTACATCA | 0.222
